Eight molecules from PubChem BioAssay (Tox21) can be followed below.

Test [1] is described as follows: qHTS assay to identify small molecule antagonists of the estrogen related receptor (ERR) signaling pathway from Tox21 library - cell viability counter screen (AID 1224834). Note: nearly all actives have a fitted effect of over 30% in size. Note: potency is the fitted concentration of half-maximal effect. The method in brief: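 In this quantitative HTS format, ERR cells receive compounds in DMSO and are incubated for 17.5 h at 37 C. Live-cell protease activity is then detected with CellTiter-Fluor.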

Test [2] deals with Luciferin 4-monooxygenase (Photinus pyralis) (UniProt P08659). Nature of the test: qHTS assay to identify small molecule inhibitors of firefly luciferase (AID 1224835). Note: nearly all actives have a fitted effect of over 25% in size. Note: potency is the fitted concentration of half-maximal effect. In short, it runs like this:
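Biochemical qHTS: compounds run as interplate titrations against purified firefly enzyme, with D-luciferin and ATP each at its KM concentration. Light output recorded by CCD imaging.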

Test [3] is described as follows: qHTS assay to identify small molecule agonists of the constitutive androstane receptor (CAR) signaling pathway - cell viability counter screen (AID 1224836). Note: nearly all actives have a fitted effect of over 45% in size. In short, it runs like this: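 Cells were seeded and incubated 4 hrs. Compounds were added across 15 concentrations together with PK11195 at 0.75 uM final. Plates were incubated 23 hrs at 37 C. CellTiter-Fluor was added and fluorescence measured.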

Test [4] is described as follows: qHTS assay to identify small molecule antagonists of the constitutive androstane receptor (CAR) signaling pathway - cell viability counter screen (AID 1224837). Note: nearly all actives have a fitted effect of over 45% in size. Note: potency is the fitted concentration of half-maximal effect. In short, it runs like this: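 In quantitative HTS format, compounds at 15 concentrations were applied to HepG2 cells double-transfected with hCAR and CYP2B6-2.2kb under 50 nM CITCO stimulation; live-cell protease activity was read after 23 hr via CellTiter-Fluor.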

The nature of test [5]: qHTS assay to identify small molecule antagonists of the estrogen related receptor signaling pathway with the pleiotropic PPARgamma coactivator (PGC) from Tox21 10K library - cell viability counter screen (AID 1224840; active = well fitted cell-killing curve with a large enough effect in the repeat runs, not every such curve was filed as active; note: nearly all actives have a fitted effect of over 40% in size; note: potency is the fitted concentration of half-maximal effect). The method in brief:
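Viability counter screen, PGC/ERR cells: 17.5 h compound exposure at 37 C, CellTiter-Fluor fluorescence endpoint.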

In test [6] the target is Thyrotropin receptor (Homo sapiens) (UniProt P16473). Description: qHTS assay to identify small molecule agonists of the thyroid stimulating hormone receptor (TSHR) signaling pathway (AID 1224843; calls by dose curve; note: nearly all actives have a fitted effect of over 45% in size; note: potency is the fitted concentration of half-maximal effect). The method in brief:
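Agonist-mode screen: TSHR HEK293 cells received test chemicals for half an hour at room temperature, then HTRF cAMP detection reagents for one hour prior to fluorescence measurement. Each chemical ran as a 15-concentration series, triplicated.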

The nature of test [7]: qHTS assay to identify small molecule agonists of the hypoxia (HIF-1) signaling pathway - cell viability counter screen (AID 1224844; calls by dose curve; note: nearly all actives have a fitted effect of over 50% in size). In short, it runs like this:
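Same wells as the HIF-1 reporter screen; ME-180 cells carrying HRE-bla, 17 hr treatment at 37C; CellTiter-Glo luminescence read after 30 min at room temperature.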

The nature of test [8]: qHTS assay to identify small molecule agonists of H2AX (AID 1224845; active = well fitted activation curve with a large enough effect in the signal ratio in the repeat runs, not every such curve was filed as active; the % refers to the signal ratio). In short, it runs like this:
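Wild-type CHO-K1 cells, plated overnight, exposed 3hr at 37C to 15 concentrations (0.76% DMSO final). Lysed, then HTRF anti-pH2AX (S139) cryptate and anti-H2AX-d2 antibodies, 24 hr room temperature; 665/620 nm emission read.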

Test [9] in a line: qHTS assay to identify small molecule agonists of the hypoxia (HIF-1) signaling pathway (AID 1224846; active = well fitted activation curve with a large enough effect in the signal ratio in the repeat runs, not every such curve was filed as active; the % refers to the signal ratio). In short, it runs like this:
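In ME-180 cells bearing an HRE-bla construct, 17 h treatment with DMSO-dissolved compounds at 37C was followed by CCF4-AM loading to quantify reporter induction.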

The nature of test [10]: qHTS assay to identify small molecule agonists of H2AX - cell viability counter screen (AID 1224847; calls by dose curve; note: nearly all actives have a fitted effect of over 30% in size; note: potency is the fitted concentration of half-maximal effect). The method in brief:
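Cytotoxicity counter screen in wild-type CHO-K1 cells: a 3 hr compound treatment at 37C across 15 concentrations, followed by CellTiter-Glo luminescence to gauge viable cells.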

The nature of test [11]: qHTS RealTime-Glo MT Cell Viability Assay in HepG2 cells - 24 hour (AID 1224867). Note: nearly all actives have a fitted effect of over 50% in size. In short, it runs like this:
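Cell number in HepG2 cultures estimated from NanoLuc luminescence generated by metabolic reduction of a prosubstrate by living cells. The homogeneous, nonlytic format allowed repeated reads at 0, 8, 16, 24, 32 and 40 h of compound exposure.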

A short description of test [12]: qHTS RealTime-Glo MT Cell Viability Assay in HEK293 cells - 32 hour (AID 1224868). Note: nearly all actives have a fitted effect of over 50% in size. Note: potency is the fitted concentration of half-maximal effect. The method in brief:
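Homogeneous bioluminescent viability format in HEK293 cells (600 cells/well). Following 5 h at 37 C/5% CO2, 23 nL compound was pintooled; the signal was measured repeatedly during 40 h incubation.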

For test [13], the target named is Nuclear receptor subfamily 1 group I member 3 (Homo sapiens) (UniProt Q14994). Nature of the test: qHTS assay to identify small molecule agonists of the constitutive androstane receptor (CAR) signaling pathway (AID 1224839).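 Note: HepG2 cells stably carrying human CAR and a CYP2B6 luciferase reporter; nearly all actives have a fitted effect of over 15% in size.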 In short, it runs like this: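 Cells were plated and incubated 4 hrs, then dosed with compounds at 15 concentrations. PK11195 was added to 0.75 uM final. After 24 hrs at 37 C, luciferase luminescence was measured.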
Chain of Nuclear receptor subfamily 1 group I member 3 (Homo sapiens) (Q14994 whole entry, looked up): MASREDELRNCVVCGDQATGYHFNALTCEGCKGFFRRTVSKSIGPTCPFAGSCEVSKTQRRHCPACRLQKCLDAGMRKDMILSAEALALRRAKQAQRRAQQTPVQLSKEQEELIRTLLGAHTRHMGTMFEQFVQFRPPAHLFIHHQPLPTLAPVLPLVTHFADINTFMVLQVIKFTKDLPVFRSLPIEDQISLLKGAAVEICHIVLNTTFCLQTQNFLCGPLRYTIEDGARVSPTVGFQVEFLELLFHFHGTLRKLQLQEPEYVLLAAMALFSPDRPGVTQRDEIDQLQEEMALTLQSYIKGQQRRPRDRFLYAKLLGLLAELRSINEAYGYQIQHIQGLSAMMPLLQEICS

Test [14] in a line: qHTS assay to identify small molecule antagonists of the estrogen related receptor signaling pathway with the pleiotropic PPARgamma coactivator (PGC) from Tox21 10K library (AID 1224841; call rule not given here; note: actives are mostly falling curves and most rising ones were filed inactive; nearly all actives have a fitted effect of over 50% in size; note: potency is the fitted concentration of half-maximal effect). The method in brief: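 In the PGC/ERR line, DMSO solutions of test chemicals are pin-delivered to 2,000 cells/well six hours after dispensing. Following eighteen hours' incubation, One-Glo reagent is added and luminescence recorded.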

A short description of test [15]: qHTS assay to identify small molecule agonists of the estrogen related receptor signaling pathway with the pleiotropic PPARgamma coactivator (PGC) from Tox21 10K library (AID 1224842). Note: nearly all actives have a fitted effect of over 15% in size. The method in brief:
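PGC/ERR reporter cell line, 2,000 cells per well, incubated 6 h at 37 C before 23 nL compound in DMSO was added. After 18 h at 37 C, One-Glo luminescence read following 30 min at room temperature.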

Test [16] in a line: qHTS assay to identify small molecule antagonists of the estrogen related receptor (ERR) signaling pathway from Tox21 library (AID 1224848). Note: nearly all actives have a fitted effect of over 50% in size. Note: potency is the fitted concentration of half-maximal effect. In short, it runs like this: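 Quantitative high-throughput format: ERR reporter cells (2,000/well) pre-incubated 6 h, treated 18 h at 37 C with compounds in DMSO alongside positive and negative controls, then read by ONE-Glo luminescence.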

The nature of test [17]: qHTS assay to identify small molecule agonists of the estrogen related receptor (ERR) signaling pathway from Tox21 library (AID 1224849; calls by dose curve; note: nearly all actives have a fitted effect of over 15% in size). The following applies: ERR reporter cell line, ONE-Glo luciferase, 18 h; at 92.4 µM (top of the series) unless noted. In short, it runs like this:
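Reporter cells (ERR, NTP source) treated with Tox21 10K compounds 18 h, 37 C. Readout: ONE-Glo luminescence, 30 min RT.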

Test [18] in a line: A CellTox Green Cytotoxicity Assay to monitor cytotoxicity in HEK293 cells - 0 hour (AID 1224869). Note: nearly all actives have a fitted effect of over 50% in size. In short, it runs like this: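 Homogeneous no-lysis format: HEK293 cell suspension mixed with CellTox Green reagent, seeded, incubated 5 h at 37 C/5% CO2, then dosed by pintool with compound in DMSO.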
Test [19] has as its target Nuclear receptor subfamily 1 group I member 3 (Homo sapiens) (UniProt Q14994). Nature of the test: qHTS assay to identify small molecule antagonists of the constitutive androstane receptor (CAR) signaling pathway (AID 1224838). Note: nearly all actives have a fitted effect of over 40% in size. In short, it runs like this: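 CITCO-stimulated (50 nM final) HepG2 cells stably transfected with hCAR and CYP2B6-2.2kb luciferase were exposed to compounds at 15 concentrations for 24 h at 37 C/5% CO2. A luciferase reagent was added and luminescence recorded after 30 min.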

The structures appear in SMILES notation. A number with no mark means an inactive call. Results filed as inconclusive are left out. Activity calls are given as the source filed them. Unless noted, calls come from the whole dose curve; as a rule, active = well fitted curve in the direction sought with a large enough effect in the repeat runs; inconclusive = weak or mixed curves; inactive = no such curve, though single readings can be large; an effect the other way counts as inactive or inconclusive.
% is set by controls: 0 for no effect and ±100 for the full control effect.

Chain of Thyrotropin receptor (Homo sapiens) (P16473 whole entry, looked up): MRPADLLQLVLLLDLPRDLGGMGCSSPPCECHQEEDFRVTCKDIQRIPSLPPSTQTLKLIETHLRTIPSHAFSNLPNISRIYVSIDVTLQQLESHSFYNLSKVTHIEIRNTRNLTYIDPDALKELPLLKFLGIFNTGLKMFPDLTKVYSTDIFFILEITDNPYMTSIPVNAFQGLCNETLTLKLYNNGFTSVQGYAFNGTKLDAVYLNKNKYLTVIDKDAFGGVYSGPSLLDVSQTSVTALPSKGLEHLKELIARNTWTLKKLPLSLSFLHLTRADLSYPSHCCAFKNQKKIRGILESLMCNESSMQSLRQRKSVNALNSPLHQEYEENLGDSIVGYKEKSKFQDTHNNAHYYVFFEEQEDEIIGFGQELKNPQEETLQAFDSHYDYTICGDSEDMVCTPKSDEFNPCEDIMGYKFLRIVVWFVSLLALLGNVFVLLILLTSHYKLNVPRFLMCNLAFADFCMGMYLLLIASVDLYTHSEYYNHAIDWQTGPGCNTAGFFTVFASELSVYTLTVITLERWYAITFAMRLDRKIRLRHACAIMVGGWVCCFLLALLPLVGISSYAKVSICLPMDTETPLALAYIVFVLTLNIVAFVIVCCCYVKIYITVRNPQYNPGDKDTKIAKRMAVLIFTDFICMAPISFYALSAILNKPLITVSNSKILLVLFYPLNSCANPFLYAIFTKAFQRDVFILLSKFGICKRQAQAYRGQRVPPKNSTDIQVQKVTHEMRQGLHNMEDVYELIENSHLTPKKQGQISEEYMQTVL
Chain of Luciferin 4-monooxygenase (Photinus pyralis) (P08659 whole entry, looked up): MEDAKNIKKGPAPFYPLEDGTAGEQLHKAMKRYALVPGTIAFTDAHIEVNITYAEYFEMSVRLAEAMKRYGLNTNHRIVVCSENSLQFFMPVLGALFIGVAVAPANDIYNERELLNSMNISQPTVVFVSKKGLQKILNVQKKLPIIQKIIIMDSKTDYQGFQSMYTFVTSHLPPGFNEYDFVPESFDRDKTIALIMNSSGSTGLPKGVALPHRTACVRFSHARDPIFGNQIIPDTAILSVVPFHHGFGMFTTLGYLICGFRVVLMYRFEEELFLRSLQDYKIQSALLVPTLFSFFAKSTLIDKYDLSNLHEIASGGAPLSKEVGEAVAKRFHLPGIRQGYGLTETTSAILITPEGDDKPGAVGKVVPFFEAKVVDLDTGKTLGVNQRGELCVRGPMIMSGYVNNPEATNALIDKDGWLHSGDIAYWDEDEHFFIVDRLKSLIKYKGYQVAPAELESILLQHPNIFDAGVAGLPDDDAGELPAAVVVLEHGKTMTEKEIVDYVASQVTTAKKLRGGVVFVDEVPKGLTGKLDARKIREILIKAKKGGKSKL

With `Cl/C=C\Cl`, the Potency result in test [1], in test [2], in test [3], in [4], in test [5] and in test [6] was “inactive” in each case. Moreover, the Potency entry in test [7], in test [8], in test [10], in [11] and in test [12] was “inactive” each time. Besides, the result in test [9] was inactive.
On to `S=C=NCc1ccccc1`, for which the Potency result in test [1], in test [2], in test [3], in test [13], in test [5] and in test [14] was “inactive” each time. In addition, the Potency entry in test [15], in [6], in test [7], in test [8], in test [10] and in test [16] was “inactive” in each case. Further, the Potency result in test [11] and in test [18] was “inactive” throughout. Besides, the activity change, positive = activation in test [17] was -18.1%. The Potency in [12] is 44.1 µM (active).
In the case of `CCCCC(O)(Cn1cncn1)c1ccc(Cl)cc1Cl` (centres undefined), the Potency is 54.4 µM (active) in test [1]; 61.1 µM (active) in [4]; 54.4 µM (active) in test [5]; 48.5 µM (active) in test [14]; 113 µM (active) in test [10]; 38.5 µM (active) in test [16]. Besides, the Potency in test [12] was 38.9 µM (active). Moreover, the Potency entry in [2], in test [19], in test [15], in [8] and in [18] was “inactive” throughout. In addition, the call in test [9] was inactive. Moreover, in test [17], the activity change, positive = activation is -59.1%.
Take `CCc1ccc(C(=O)NN(C(=O)c2cc(C)cc(C)c2)C(C)(C)C)cc1`: the Potency in [1] is 8.63 µM (active); in test [14] it was 30.6 µM (active); in [6] it was 15.4 µM (active); in test [16] it was 30.6 µM (active). Moreover, the Potency entry in test [2], in [5], in test [15], in test [8], in test [10] and in [11] was “inactive” throughout. Moreover, the Potency entry in test [12] and in test [18] was “inactive” throughout. The result in test [9] was inactive. The activity change, positive = activation in test [17] is -56.4%.
Take `CC1(C)[C@H](C=C(Cl)Cl)[C@@H]1C(=O)O[C@@H](C#N)c1cccc(Oc2ccccc2)c1`: the Potency entry in [1], in test [2], in test [3], in test [4], in test [5] and in [7] was “inactive” in each case. Besides, the Potency result in test [8], in test [10], in test [11], in test [12] and in [18] was “inactive” each time. Besides, the call in test [9] was inactive.
For the molecule `NCCCNCCCN`, the Potency entry in test [1], in test [3], in test [4], in test [19], in [13] and in test [5] was “inactive” in each case. For the same molecule, the Potency entry in [6], in test [7], in test [8], in [10], in [11] and in test [12] was “inactive” throughout. For the same molecule, the Potency result in [18] was “inactive”. For the same molecule, in [9], the call was inactive.
Take `Cc1ccc(-c2c(Cl)nc(C#N)n2S(=O)(=O)N(C)C)cc1`: the Potency is 54.4 µM (active) in test [1], 35.6 µM (active) in test [2] and 61.1 µM (active) in test [5]. Besides, the Potency result in test [13], in [8], in test [10], in test [11] and in test [18] was “inactive” each time. Also, the molecule was classed as inactive in [9].
As for `O=[N+]([O-])C(Br)(CO)CO`, the Potency result in test [1], in [3], in test [13], in [14], in [8] and in test [16] was “inactive” each time. For the same molecule, in test [18], the Potency entry was “inactive”. The Potency in test [6] was 30.6 µM (active).
